Drawing on PubChem BioAssay, this text covers composite z-score and z-score for 13 compounds.

Calls of active or inactive are those of the source.

Experiment [1] has as its system PRMT1 (protein arginine N-methyltransferase 1). Kind of experiment: PRMT1 binders on small-molecule microarrays, primary screen, biochemical, small-molecule microarray, 635 nm fluorescence (AID 1088).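 Further: binding of Prmt1 protein to compounds spotted on small-molecule microarray slides.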 The conditions noted are these: small-molecule microarray binding, higher = more signal.
Experiment [2] in a line: yeast growth modulation, basal conditions, primary screen, YJM789 clinical isolate, OD600, 24 h (AID 1089).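 Further: growth of clinical yeast isolate S. cerevisiae YJM 789 seeded 1000 cells per well; test concentration not given here.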 As to conditions: S. cerevisiae YJM789 growth, higher = more signal, called active from +8 up or from −8 down.
Experiment [3] can be described thus: fission yeast growth modulation, primary screen, strain 972, OD600, 24 h, no modulator (AID 1090).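 Further: basal condition with compound alone and no growth modifier present; test concentration not given here.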 The conditions noted are these: S. pombe 972 growth, higher = more signal, called active from +8 up or from −8 down.
A short description of experiment [4]: S. cerevisiae growth modulation with rapamycin, primary screen, strain BY4716, OD600, 96 h (AID 1091). Further: test concentration not given here. As to conditions: higher = more signal, called active from +8 up or from −8 down.
Experiment [5] concerns the target Torsin-1A-interacting protein 2 (Homo sapiens) (UniProt Q8NFQ8). Kind of experiment: LULL1 binders on small-molecule microarray, primary screen, cell lysate, human LULL1 lysate, 635/667 nm fluorescence (AID 1092).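 Further: probe is lysate of COS7 cells overexpressing human LULL1; score merges per-feature 667 nm fluorescence with signal-to-noise.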 The conditions noted are these: hLULL1 lysate binding, 635 nm fluorescence, higher = more signal.
Experiment [6] can be described thus: E. coli growth modulation, two-sided OD650, primary screen, E. coli filamentation project, strain DRC41, 24 h (AID 1093).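 Further: MC1000 strain lacking acrAB efflux and sulA so SOS filamentation is blocked; test concentration not given here.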 The conditions noted are these: OD650, 24 h, higher = more signal, called active from +8 up or from −8 down.
Experiment [7] can be described thus: small-molecule microarray binders of probe aLefty2, primary screen, biochemical, biotinylated probe, 635/667 nm fluorescence (AID 1094).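 Further: score merges spot fluorescence near 667 nm with spot signal-to-noise ratio.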 The conditions noted are these: higher = more signal.
The subject of experiment [8] is Noggin (protein binding on small-molecule microarray). Kind of experiment: Noggin binders on small-molecule microarray, primary screen, biochemical, 635/667 nm fluorescence (AID 1095).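 Further: score merges 667 nm feature fluorescence with signal to noise over triplicate slides.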 The conditions noted are these: 635 nm fluorescence, higher = more signal.
Experiment [9] concerns the target Neurogenic locus notch homolog protein 3 (Homo sapiens) (UniProt Q9UM47). Kind of experiment: NOTCH3 binders on small-molecule microarray, primary screen, biochemical, 635/667 nm fluorescence (AID 1096). As to conditions: NOTCH3 binding, 635 nm fluorescence, higher = more signal.
Experiment [10] can be described thus: small-molecule microarray binders of probe aEGFR, primary screen, biochemical, biotinylated probe, 635/667 nm fluorescence (AID 1097).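 Further: probe is a biotinylated anti-EGFR antibody binding compounds printed on slides; score combines fluorescence near 667 nm and signal to noise of each spot.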 As to conditions: higher = more signal.

Neurogenic locus notch homolog protein 3 (Homo sapiens), sequence (Q9UM47 whole entry, looked up): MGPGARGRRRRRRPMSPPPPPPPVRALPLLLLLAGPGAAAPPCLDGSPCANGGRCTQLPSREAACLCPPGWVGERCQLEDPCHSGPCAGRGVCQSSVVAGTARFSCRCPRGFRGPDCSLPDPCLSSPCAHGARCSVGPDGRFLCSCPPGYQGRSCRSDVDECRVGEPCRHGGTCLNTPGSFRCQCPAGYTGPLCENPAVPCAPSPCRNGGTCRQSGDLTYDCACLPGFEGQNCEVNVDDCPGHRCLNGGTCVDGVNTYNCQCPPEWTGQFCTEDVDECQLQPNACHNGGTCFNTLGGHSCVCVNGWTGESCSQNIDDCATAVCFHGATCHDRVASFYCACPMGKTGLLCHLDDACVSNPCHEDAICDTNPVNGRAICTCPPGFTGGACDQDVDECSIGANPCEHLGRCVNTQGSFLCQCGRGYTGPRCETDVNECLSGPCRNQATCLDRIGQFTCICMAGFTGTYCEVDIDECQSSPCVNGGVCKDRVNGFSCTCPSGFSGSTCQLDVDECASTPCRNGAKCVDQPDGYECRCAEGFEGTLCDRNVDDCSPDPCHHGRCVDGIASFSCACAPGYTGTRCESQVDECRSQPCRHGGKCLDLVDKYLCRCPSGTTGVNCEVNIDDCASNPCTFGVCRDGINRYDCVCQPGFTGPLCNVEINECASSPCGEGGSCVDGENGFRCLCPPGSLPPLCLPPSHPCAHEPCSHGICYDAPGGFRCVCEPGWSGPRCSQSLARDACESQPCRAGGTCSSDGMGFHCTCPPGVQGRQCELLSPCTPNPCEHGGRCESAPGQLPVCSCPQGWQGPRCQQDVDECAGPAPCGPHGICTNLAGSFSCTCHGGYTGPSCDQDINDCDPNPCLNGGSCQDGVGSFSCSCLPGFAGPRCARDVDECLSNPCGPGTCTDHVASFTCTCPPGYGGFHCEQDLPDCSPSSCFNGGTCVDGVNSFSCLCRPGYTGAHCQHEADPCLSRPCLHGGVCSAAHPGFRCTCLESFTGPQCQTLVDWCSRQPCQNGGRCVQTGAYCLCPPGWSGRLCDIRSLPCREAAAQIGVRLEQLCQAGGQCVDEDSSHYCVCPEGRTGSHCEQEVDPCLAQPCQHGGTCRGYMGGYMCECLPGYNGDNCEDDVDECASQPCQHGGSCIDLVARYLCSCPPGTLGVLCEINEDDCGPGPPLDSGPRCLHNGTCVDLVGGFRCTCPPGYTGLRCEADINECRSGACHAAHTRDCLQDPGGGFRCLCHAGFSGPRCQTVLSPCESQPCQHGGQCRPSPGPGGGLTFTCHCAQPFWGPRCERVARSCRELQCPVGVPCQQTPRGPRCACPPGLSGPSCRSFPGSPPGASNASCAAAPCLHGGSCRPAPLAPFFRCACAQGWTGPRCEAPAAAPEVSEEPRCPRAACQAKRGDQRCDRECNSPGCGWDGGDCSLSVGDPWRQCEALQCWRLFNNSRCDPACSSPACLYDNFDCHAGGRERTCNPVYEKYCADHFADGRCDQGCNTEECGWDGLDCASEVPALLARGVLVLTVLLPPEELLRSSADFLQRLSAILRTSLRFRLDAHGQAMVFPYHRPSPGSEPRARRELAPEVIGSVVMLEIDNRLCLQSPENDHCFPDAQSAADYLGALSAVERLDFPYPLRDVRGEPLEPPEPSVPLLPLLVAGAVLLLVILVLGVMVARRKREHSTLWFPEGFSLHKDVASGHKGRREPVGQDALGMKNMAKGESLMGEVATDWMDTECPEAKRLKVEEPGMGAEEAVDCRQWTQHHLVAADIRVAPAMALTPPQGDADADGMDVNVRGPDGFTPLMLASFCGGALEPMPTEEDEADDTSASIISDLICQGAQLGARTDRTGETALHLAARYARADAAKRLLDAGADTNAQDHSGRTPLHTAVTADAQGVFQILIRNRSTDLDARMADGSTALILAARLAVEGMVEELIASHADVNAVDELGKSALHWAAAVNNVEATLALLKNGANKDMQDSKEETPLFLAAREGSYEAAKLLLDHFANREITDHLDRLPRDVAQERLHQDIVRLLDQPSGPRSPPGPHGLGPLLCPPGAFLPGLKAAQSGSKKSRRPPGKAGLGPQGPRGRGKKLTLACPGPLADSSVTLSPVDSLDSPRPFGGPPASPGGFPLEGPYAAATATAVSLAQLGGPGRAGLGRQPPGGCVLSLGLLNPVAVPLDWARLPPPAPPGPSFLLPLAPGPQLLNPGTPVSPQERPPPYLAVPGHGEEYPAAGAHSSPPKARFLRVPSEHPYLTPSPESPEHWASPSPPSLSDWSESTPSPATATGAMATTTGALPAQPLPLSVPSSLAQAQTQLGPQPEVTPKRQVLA
Torsin-1A-interacting protein 2 (Homo sapiens), sequence (Q8NFQ8 whole entry, looked up): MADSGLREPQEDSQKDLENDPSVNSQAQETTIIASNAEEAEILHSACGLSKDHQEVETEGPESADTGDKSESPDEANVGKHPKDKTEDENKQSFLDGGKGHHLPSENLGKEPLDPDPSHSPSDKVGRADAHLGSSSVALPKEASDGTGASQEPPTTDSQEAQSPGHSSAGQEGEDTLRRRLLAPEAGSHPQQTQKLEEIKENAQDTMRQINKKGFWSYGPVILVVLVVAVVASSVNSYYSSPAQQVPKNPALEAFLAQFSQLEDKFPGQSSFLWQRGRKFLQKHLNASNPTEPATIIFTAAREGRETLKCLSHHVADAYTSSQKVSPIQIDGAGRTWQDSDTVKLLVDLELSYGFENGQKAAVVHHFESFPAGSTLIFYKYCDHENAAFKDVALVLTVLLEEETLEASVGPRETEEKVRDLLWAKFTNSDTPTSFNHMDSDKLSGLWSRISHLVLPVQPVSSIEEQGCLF

As for `C=C(C)C1C(=C)CN([C@H](CO)c2ccccc2)C1=O` (stereo not given in full), the composite z-score in experiment [1] is 0.0584; in experiment [5] it was 1.62; in experiment [7] it was -0.0757; in experiment [8] it was 0.245; in experiment [9], 0.0316; in [10] it was -0.18. Also, the z-score in [2] was -0.329 (inactive); in experiment [3], -0.635 (inactive); in experiment [4], -1.97 (inactive); in [6] it was -0.233 (inactive).
For the compound `COCCOC(=O)N1C(=O)[C@@]2(c3cc(C#CCCO)ccc31)[C@H](c1ccc(OCCO)cc1)N1[C@H](c3ccccc3)[C@H](c3ccccc3)OC(=O)[C@H]1[C@@H]2C(=O)N1CCN(c2ncccn2)CC1`, the composite z-score in [1] is 1.55; in experiment [5], 2.42; in experiment [7] it was -0.123; in experiment [8], 1.23; in [9], 1.06; in experiment [10] it was -0.0066. For the same compound, the z-score is -0.01 (inactive) in experiment [2], 0.342 (inactive) in experiment [3], 2.94 (inactive) in [4] and -0.0542 (inactive) in [6].
For the compound `CC(C)(C)C(=O)N[C@@H](c1ccc(Cl)cc1)[C@]1(C)C[C@H]1C1CCCCC1`, the composite z-score is 1.05 in [1]; 3.61 in experiment [5]; 0.43 in experiment [7]; -0.486 in experiment [8]; 1.05 in [9]; 0.106 in experiment [10]. The z-score in [2] was 0.553 (inactive); in experiment [3] it was 0.613 (inactive); in [4], -0.104 (inactive); in experiment [6] it was -0.21 (inactive).
On to `C=C(COC)/C(=C/C[C@H](OC(=O)c1ccncc1)c1ccc(OCCO)cc1)c1cnc2ccccc2c1`, for which the composite z-score in experiment [1] was 1.53; in [5], 3.13; in [7] it was -0.0094; in experiment [8], 1.39; in experiment [9], 1.05; in experiment [10], 0.0176. Also, the z-score in experiment [2] is -0.922 (inactive); in experiment [3], -1.39 (inactive); in [4], 0.0294 (inactive); in experiment [6], -0.124 (inactive).
Consider `C=CCOC(=O)[C@H]1[C@@H]2C(=O)O[C@@H](c3ccccc3)[C@@H](c3ccccc3)N2[C@@H](c2ccc(OCCOC(=O)[C@H]3C[C@H]4C(=O)N[C@@H](CC(C)C)C(=O)N4[C@H]3c3ccc(O)cc3)cc2)[C@]12C(=O)Nc1ccc(I)cc12`, for which the composite z-score is 1.54 in [1]; 2.62 in experiment [5]; -0.282 in [7]; 1.67 in experiment [8]; 1.12 in experiment [9]; 0.0423 in experiment [10]. The z-score in experiment [2] was 1 (inactive); in [3], -1.4 (inactive); in experiment [4], 0.333 (inactive); in [6], -1.13 (inactive).
Take `COc1ccc(C(=O)Nc2cccc(CN3C(=O)[C@]4(O[C@H](CCO)[C@@H]([Si](C)(C)c5ccc(OC)cc5)[C@@H]4C)c4ccccc43)c2)cc1`: the composite z-score is 1.56 in experiment [1]; 1.83 in [5]; -0.164 in experiment [7]; 0.822 in [8]; 1 in experiment [9]; -0.0675 in experiment [10]. In addition, the z-score in [2] was 0.412 (inactive); in [3], -14.9 (active); in [4] it was 0.251 (inactive); in [6], 1.03 (inactive).
Turning to `O=C1OCC=C[C@H]2OC34C=CCN(CCN5CCOCC5)C(=O)[C@H]3N(CCCO)C(=O)[C@@H]4[C@@H]12` (stereo not given in full), the composite z-score in experiment [1] is -0.102; in experiment [5], 0.477; in experiment [7], -0.208; in experiment [8], 0.219; in experiment [9] it was 0.314; in [10], -0.128. Moreover, the z-score in [2] was 0.0736 (inactive); in experiment [3], -0.454 (inactive); in [4] it was 0.238 (inactive); in experiment [6], 0.681 (inactive).
With `C=CCNC(=O)[C@H]1[C@@H]2C(=O)O[C@@H](c3ccccc3)[C@@H](c3ccccc3)N2[C@@H](c2ccc(O)cc2)[C@]12C(=O)N(C(=O)OCCOC)c1ccc(C#CCNC(N)=O)cc12`, the composite z-score in experiment [1] is 1.42; in experiment [5] it was 0.922; in experiment [7] it was 0.136; in [8], 0.79; in experiment [9] it was 0.924; in [10] it was 0.0821. In addition, the z-score in experiment [2] is 0.905 (inactive); in experiment [3], 0.311 (inactive); in experiment [4], 1.63 (inactive); in [6], -0.781 (inactive).
In the case of `O=C1O[C@H](c2ccccc2)[C@H](c2ccccc2)N2[C@H]1[C@@H](C(=O)O)[C@]1(C(=O)Nc3ccc(C#CC4=CCCCC4)cc31)[C@H]2c1ccccc1OCCO`, the composite z-score is 1.53 in experiment [1]; 3.1 in experiment [5]; 0.196 in [7]; 1.05 in experiment [8]; 0.941 in [9]; -0.313 in experiment [10]. Also, the z-score in experiment [2] is 1.07 (inactive); in experiment [3] it was 1.1 (inactive); in experiment [4], -1.55 (inactive); in experiment [6], -0.273 (inactive).
`CC(=O)n1cc(C(O)C2C=CC3C(=O)N(C)C(=O)C3N2Nc2ccccc2)c2ccccc21` (stereo not given): the composite z-score in [1] was 1.05; in [5] it was 3.18; in [7], 0.347; in experiment [8], 0.606; in experiment [9], 1.12; in experiment [10], -0.0644. The z-score is -0.0186 (inactive) in experiment [2], 1.4 (inactive) in experiment [3], 1.05 (inactive) in [4] and -0.77 (inactive) in [6].
On to `C=C(CCCC)/C(=C/C[C@@H](OC(C)=O)c1ccccc1OCCO)c1cnc2ccccc2c1`, for which the composite z-score in [1] was 1.3; in [5], 1.1; in experiment [7] it was -0.0208; in experiment [8], 0.61; in [9] it was 0.513; in experiment [10] it was -0.0675. Moreover, the z-score is 0.182 (inactive) in experiment [2], -0.727 (inactive) in [3], 0.0058 (inactive) in [4] and 0.468 (inactive) in experiment [6].
Consider `C=CC[C@@]1(C(=O)NCc2ccccc2)N=C(c2ccc(OCCCO)cc2)O[C@@H]1c1ccccc1N=[N+]=[N-]`, for which the composite z-score worked out at 1.54 in [1]; 3.55 in [5]; 0.252 in [7]; 0.8 in experiment [8]; 1.09 in [9]; 0.006 in experiment [10]. The z-score in experiment [2] is 0.158 (inactive); in experiment [3], 0.178 (inactive); in experiment [4], 2.21 (inactive); in experiment [6] it was 0.266 (inactive).
Consider `NCCCCCNC(=O)[C@@H]1C[C@@H]2C(=O)N[C@@H](Cc3ccccc3)C(=O)N2[C@@H]1c1cccc(OCCO)c1`, for which the composite z-score in [1] is 0.715; in experiment [5], 1.8; in [7], -0.0075; in [8], 0.363; in [9] it was -0.448; in [10], -0.218. Further, the z-score in [2] was 0.653 (inactive); in experiment [3], -0.175 (inactive); in [4], 0.68 (inactive); in experiment [6], -0.47 (inactive).
